Assay results reported in the supplement of paper PMC10849652.
About 8,800 targets were measured; listed, in parts, are those with a hit and a random draw of the rest. About 0.5% of all pairs of compound and target were hits. A number with no mark means an inactive call.

Compound: CN1CCC(CNc2ccc3ncc(-c4cccc(OC(F)(F)F)c4)n3n2)CC1
Assay: log2 fold change, soluble protein after heating vs DMSO (PISA); higher = thermal stabilisation; K562 lysate, 10 uM; active = over 0.2 and 3.5 SD of the protein, either way, in both replicates (recomputed)
Method in brief: (§1)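 K562 pellets were dounce-homogenised in PBS pH 7.4 with 1 mM MgCl2, and the crude extract at 1 mg/mL protein was treated with 10 μM compound for 30 min. Aliquots were heated for 3 min across 48°C-58°C, pooled, and brought to 0.5% NP-40 at 4°C; soluble protein was the supernatant after 21,000xg for 90 min. Soluble protein was quantified by TMTpro 16plex LC-MS/MS with channel sums equalised, and reported as log2 fold change in thermal stability against DMSO controls, with values from duplicates.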

UniProt P00156, sequence (P00156 whole entry, looked up): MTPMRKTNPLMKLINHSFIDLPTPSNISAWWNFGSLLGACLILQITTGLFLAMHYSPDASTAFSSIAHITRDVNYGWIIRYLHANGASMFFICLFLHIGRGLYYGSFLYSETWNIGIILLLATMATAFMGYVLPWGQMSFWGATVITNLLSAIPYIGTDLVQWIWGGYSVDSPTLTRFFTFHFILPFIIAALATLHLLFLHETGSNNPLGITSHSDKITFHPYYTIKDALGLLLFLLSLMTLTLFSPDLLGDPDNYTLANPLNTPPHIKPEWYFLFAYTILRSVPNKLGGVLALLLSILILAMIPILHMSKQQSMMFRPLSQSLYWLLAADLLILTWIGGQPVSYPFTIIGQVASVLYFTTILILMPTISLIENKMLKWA
UniProt Q9UBD5, sequence (Q9UBD5 whole entry, looked up): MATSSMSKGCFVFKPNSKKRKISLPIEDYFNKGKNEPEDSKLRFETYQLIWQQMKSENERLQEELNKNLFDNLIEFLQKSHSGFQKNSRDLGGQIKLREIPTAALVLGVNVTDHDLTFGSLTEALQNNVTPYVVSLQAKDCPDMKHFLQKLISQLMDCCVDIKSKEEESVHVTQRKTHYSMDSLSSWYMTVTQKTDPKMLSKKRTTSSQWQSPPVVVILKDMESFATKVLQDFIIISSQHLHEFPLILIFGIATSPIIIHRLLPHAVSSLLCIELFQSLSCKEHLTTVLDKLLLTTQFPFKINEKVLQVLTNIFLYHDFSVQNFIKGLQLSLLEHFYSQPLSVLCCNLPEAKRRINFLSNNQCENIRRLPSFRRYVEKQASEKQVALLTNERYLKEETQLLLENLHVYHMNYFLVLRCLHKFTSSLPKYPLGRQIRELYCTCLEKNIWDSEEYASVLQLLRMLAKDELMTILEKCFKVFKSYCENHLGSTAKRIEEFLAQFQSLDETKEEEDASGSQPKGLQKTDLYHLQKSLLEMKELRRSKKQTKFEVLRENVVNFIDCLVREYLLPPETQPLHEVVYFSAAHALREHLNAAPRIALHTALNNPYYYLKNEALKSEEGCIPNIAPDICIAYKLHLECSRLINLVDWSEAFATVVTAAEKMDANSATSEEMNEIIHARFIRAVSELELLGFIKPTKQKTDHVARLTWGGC
MTHFD1, A0A384N5Y3, sequence (A0A384N5Y3 whole entry, looked up): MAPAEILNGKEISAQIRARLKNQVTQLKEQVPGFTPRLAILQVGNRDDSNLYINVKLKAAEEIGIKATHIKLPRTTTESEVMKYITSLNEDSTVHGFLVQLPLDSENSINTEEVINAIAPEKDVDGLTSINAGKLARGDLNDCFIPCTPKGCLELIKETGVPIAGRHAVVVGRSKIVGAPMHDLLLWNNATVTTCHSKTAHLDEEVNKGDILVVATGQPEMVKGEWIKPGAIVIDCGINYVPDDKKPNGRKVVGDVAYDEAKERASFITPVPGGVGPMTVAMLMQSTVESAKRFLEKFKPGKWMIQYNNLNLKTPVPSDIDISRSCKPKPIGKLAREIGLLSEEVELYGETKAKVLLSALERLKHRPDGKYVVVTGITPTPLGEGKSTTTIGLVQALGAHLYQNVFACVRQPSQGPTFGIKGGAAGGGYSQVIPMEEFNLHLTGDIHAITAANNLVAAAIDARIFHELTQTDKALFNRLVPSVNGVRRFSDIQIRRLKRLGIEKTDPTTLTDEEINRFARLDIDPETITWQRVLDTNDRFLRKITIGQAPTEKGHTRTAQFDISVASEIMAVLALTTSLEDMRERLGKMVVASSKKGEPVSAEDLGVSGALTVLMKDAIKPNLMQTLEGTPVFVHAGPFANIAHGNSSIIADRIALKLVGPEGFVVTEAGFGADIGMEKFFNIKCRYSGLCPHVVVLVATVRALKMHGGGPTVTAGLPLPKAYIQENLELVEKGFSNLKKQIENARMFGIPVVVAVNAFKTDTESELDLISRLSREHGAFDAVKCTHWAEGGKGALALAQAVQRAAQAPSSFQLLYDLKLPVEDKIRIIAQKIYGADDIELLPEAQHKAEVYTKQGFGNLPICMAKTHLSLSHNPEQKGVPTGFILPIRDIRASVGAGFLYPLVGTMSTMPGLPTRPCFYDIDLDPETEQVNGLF
UniProt Q9BRA0, sequence (Q9BRA0 whole entry, looked up): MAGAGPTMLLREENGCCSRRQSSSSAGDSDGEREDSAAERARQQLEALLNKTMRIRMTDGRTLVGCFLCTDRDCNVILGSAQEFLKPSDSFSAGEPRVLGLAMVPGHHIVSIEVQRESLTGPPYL
UniProt Q12769, sequence (Q12769 whole entry, looked up): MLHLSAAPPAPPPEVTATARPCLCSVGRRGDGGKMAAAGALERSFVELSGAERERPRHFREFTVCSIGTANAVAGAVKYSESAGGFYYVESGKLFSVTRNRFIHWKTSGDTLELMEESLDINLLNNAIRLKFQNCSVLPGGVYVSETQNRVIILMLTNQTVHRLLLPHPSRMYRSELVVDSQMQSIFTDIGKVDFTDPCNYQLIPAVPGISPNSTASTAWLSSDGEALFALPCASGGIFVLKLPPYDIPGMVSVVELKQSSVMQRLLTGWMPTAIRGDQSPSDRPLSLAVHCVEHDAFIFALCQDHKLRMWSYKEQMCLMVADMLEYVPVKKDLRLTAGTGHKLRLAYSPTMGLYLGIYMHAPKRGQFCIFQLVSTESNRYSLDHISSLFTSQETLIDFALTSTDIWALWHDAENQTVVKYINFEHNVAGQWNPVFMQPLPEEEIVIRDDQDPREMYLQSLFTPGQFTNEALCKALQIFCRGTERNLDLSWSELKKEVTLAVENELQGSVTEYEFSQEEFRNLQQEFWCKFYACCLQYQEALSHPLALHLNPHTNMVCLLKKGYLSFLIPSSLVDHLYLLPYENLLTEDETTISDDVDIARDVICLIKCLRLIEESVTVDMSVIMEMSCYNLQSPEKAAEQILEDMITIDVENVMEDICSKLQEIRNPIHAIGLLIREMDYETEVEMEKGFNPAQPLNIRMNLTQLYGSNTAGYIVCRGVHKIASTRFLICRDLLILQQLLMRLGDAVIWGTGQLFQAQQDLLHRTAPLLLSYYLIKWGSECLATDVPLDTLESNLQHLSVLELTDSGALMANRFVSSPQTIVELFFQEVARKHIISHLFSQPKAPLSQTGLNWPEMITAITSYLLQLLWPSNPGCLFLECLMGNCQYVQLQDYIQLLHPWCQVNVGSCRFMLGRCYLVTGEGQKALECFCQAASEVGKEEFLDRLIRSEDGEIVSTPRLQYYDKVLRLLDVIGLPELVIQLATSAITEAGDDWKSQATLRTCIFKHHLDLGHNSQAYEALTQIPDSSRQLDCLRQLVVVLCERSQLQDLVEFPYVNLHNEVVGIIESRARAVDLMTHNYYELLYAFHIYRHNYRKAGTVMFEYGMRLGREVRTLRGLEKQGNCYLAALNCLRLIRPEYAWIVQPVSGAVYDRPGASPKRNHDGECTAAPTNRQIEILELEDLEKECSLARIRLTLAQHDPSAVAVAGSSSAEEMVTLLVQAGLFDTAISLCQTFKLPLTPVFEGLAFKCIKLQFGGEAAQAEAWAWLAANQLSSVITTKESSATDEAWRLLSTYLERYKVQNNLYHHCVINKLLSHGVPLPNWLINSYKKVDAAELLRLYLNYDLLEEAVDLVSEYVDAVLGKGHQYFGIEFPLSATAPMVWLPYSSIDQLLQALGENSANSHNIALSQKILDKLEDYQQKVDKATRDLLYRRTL
UniProt Q96DH6, sequence (Q96DH6 whole entry, looked up): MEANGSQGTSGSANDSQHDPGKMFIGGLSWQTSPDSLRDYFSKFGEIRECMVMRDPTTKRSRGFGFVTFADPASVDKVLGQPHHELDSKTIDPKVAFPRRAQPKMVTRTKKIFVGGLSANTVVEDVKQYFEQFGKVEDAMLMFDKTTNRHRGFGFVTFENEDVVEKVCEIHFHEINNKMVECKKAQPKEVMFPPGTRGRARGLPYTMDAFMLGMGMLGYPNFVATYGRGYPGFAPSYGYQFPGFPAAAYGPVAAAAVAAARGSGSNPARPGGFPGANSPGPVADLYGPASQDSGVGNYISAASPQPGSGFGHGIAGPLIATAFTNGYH
UniProt Q86W56, sequence (Q86W56 whole entry, looked up): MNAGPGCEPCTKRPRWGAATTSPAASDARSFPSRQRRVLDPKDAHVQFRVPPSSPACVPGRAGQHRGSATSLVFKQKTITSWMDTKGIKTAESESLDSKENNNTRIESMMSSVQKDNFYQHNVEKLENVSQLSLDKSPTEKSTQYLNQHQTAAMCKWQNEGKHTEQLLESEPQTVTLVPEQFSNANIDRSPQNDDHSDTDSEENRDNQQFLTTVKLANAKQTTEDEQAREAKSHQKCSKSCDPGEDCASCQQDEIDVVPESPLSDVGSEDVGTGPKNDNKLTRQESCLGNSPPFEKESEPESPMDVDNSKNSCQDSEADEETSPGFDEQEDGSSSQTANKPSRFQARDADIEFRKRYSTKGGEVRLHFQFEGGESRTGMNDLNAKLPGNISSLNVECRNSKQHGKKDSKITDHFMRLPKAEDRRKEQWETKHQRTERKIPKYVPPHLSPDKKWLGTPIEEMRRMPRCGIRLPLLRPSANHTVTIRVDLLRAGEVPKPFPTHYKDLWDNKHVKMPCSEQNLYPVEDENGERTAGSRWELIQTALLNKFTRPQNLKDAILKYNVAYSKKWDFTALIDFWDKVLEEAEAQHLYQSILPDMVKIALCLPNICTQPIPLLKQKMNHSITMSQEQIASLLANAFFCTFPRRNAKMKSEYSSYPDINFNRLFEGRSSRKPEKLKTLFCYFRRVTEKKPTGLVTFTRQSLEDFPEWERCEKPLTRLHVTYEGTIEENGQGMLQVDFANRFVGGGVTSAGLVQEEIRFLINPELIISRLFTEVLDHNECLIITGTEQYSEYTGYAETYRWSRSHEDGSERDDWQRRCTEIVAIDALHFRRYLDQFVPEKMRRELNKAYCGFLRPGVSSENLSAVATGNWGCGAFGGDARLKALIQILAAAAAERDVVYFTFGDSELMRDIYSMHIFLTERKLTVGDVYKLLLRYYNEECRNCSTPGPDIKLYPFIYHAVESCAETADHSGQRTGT
UniProt Q15843, sequence (Q15843 whole entry, looked up): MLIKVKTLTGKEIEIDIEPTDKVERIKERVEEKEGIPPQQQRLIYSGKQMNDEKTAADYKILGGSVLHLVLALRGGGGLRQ

Question: For NOSTRIN (UniProt Q8IVI9), which log2 fold change is on record?
Answer: The log2 fold change was -0.094.

Question: Which log2 fold change does the source give for NUP160 (UniProt Q12769) here?
Answer: The log2 fold change was -0.058.

Question: MT-CYB (UniProt P00156) was tested. Which log2 fold change did it give?
Answer: The log2 fold change was 0.521 (active).

Question: How did the log2 fold change turn out when PARG (UniProt Q86W56) was run?
Answer: Its log2 fold change is -0.032.

Question: How did the log2 fold change turn out when OSGEP (UniProt Q9NPF4) was run?
Answer: The log2 fold change was 0.026.

Question: With ORC3 isoform 2 (UniProt Q9UBD5) as the target, how does the log2 fold change read?
Answer: The log2 fold change was -0.018.

Question: With MTHFD1, A0A384N5Y3 as the target, how does the log2 fold change read?
Answer: The log2 fold change was -0.053.

Question: NAA38 isoform 2 (UniProt Q9BRA0) was tested. Which log2 fold change did it give?
Answer: Its log2 fold change is 0.201.

Question: With NPTN (UniProt Q9Y639) as the target, how does the log2 fold change read?
Answer: Its log2 fold change is 0.052.

Question: NUP133 (UniProt Q8WUM0) was tested. Which log2 fold change did it give?
Answer: The log2 fold change was 0.04.

Question: With MSI2 (UniProt Q96DH6) as the target, how does the log2 fold change read?
Answer: Its log2 fold change is 0.002.

Question: For PAN2 isoform 2 (UniProt Q504Q3), which log2 fold change is on record?
Answer: Its log2 fold change is -0.04.

Question: Which log2 fold change does the source give for NPM3 (UniProt O75607) here?
Answer: Its log2 fold change is 0.158.

Compound: CN1CCN(CCOc2cc(OC3CCOCC3)c3c(Nc4c(Cl)ccc5c4OCO5)ncnc3c2)CC1 [saracatinib]
Assay: as above
Method in brief: as §1

Question: Which log2 fold change does the source give for NUMBL (UniProt Q9Y6R0) here?
Answer: The log2 fold change was 0.052.

Question: Which log2 fold change does the source give for OPA1 isoform 2 (UniProt O60313) here?
Answer: Its log2 fold change is 0.007.

Question: With MTHFD1L (UniProt B7ZM99) as the target, how does the log2 fold change read?
Answer: Its log2 fold change is 0.004.

Question: With PARD3 (UniProt Q8TEW0) as the target, how does the log2 fold change read?
Answer: Its log2 fold change is 0.016.

Question: Which log2 fold change does the source give for NACC1 (UniProt Q96RE7) here?
Answer: Its log2 fold change is -0.016.

Question: With NEDD8 (UniProt Q15843) as the target, how does the log2 fold change read?
Answer: The log2 fold change was 0.02.

Question: With PANK4 (UniProt Q9NVE7) as the target, how does the log2 fold change read?
Answer: Its log2 fold change is 0.001.

Question: NAA35 (UniProt Q5VZE5) was tested. Which log2 fold change did it give?
Answer: Its log2 fold change is 0.026.

Question: How did the log2 fold change turn out when OGFR (UniProt Q9NZT2) was run?
Answer: Its log2 fold change is 0.022.

Question: MTMR6 (UniProt Q9Y217) was tested. Which log2 fold change did it give?
Answer: The log2 fold change was 0.024.

Question: With OTC (UniProt P00480) as the target, how does the log2 fold change read?
Answer: Its log2 fold change is 0.012.

Question: NELFCD (UniProt Q8IXH7) was tested. Which log2 fold change did it give?
Answer: The log2 fold change was -0.005.

Question: Which log2 fold change does the source give for NFATC2IP (UniProt Q8NCF5) here?
Answer: Its log2 fold change is 0.003.

Question: How did the log2 fold change turn out when NUDT4 isoform 2 (UniProt Q9NZJ9) was run?
Answer: Its log2 fold change is 0.076.

Question: For NADK2 (UniProt Q4G0N4), which log2 fold change is on record?
Answer: The log2 fold change was -0.035.

Question: For NUP98 (UniProt P52948), which log2 fold change is on record?
Answer: Its log2 fold change is 0.073.

Question: How did the log2 fold change turn out when NR3C1 isoform 3 (UniProt P04150) was run?
Answer: The log2 fold change was 0.072.

Question: Which log2 fold change does the source give for PAXBP1 (UniProt Q9Y5B6) here?
Answer: The log2 fold change was 0.02.

Question: With NCAPD3 (UniProt P42695) as the target, how does the log2 fold change read?
Answer: Its log2 fold change is 0.008.

Question: For NPLOC4 isoform 2 (UniProt Q8TAT6), which log2 fold change is on record?
Answer: Its log2 fold change is 0.004.

Question: N4BP2 (UniProt Q86UW6) was tested. Which log2 fold change did it give?
Answer: Its log2 fold change is 0.018.

Question: Which log2 fold change does the source give for NCAPD2 (UniProt Q15021) here?
Answer: The log2 fold change was 0.006.

Question: For NCAPG (UniProt Q9BPX3), which log2 fold change is on record?
Answer: Its log2 fold change is 0.001.

Question: How did the log2 fold change turn out when NOSTRIN (UniProt Q8IVI9) was run?
Answer: The log2 fold change was -0.001.

Question: Which log2 fold change does the source give for NUP160 (UniProt Q12769) here?
Answer: The log2 fold change was 0.043.

Question: How did the log2 fold change turn out when MT-CYB (UniProt P00156) was run?
Answer: The log2 fold change was 0.047.

Question: With PARG (UniProt Q86W56) as the target, how does the log2 fold change read?
Answer: The log2 fold change was 0.006.

Question: How did the log2 fold change turn out when OSGEP (UniProt Q9NPF4) was run?
Answer: The log2 fold change was -0.006.

Question: Which log2 fold change does the source give for ORC3 isoform 2 (UniProt Q9UBD5) here?
Answer: The log2 fold change was -0.001.

Question: For MTHFD1, A0A384N5Y3, which log2 fold change is on record?
Answer: Its log2 fold change is -0.012.

Question: NAA38 isoform 2 (UniProt Q9BRA0) was tested. Which log2 fold change did it give?
Answer: Its log2 fold change is 0.042.

Question: Which log2 fold change does the source give for NPTN (UniProt Q9Y639) here?
Answer: Its log2 fold change is 0.02.

Question: NUP133 (UniProt Q8WUM0) was tested. Which log2 fold change did it give?
Answer: Its log2 fold change is 0.014.

Question: For MSI2 (UniProt Q96DH6), which log2 fold change is on record?
Answer: The log2 fold change was -0.015.

Question: How did the log2 fold change turn out when PAN2 isoform 2 (UniProt Q504Q3) was run?
Answer: The log2 fold change was -0.021.

Question: NPM3 (UniProt O75607) was tested. Which log2 fold change did it give?
Answer: The log2 fold change was -0.023.
